In the library only some 18% were active in any assay of this set; here they are far more common.
TDP1 cell CPT: DT40-hTDP1 cell growth loss with CPT. chicken DT40 Tdp1-/-;hTDP1 cells + 20 nM CPT, ATP luminescence, 48 h. Potency, µM (series often up to 46.2 µM), for inactives: at the highest dose activity change, negative = growth inhibition, actives largely listed as inhibitors. actives 12% (n = 420,000). AID 686979; also: potency is read from the fitted curve at half-maximal effect; nearly all actives have a fitted effect of over 55% in size
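Cell growth measured by CellTiter-Glo luminescence after a minimum 48 h, 37 C compound exposure with 20 nM CPT in Tdp1-knockout DT40 cells stably expressing hTDP1, seeded 400/well; qHTS titration format.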
Gal4-VP16 FLuc: Gal4-VP16 reporter inhibition counter-screen. Drosophila S2 Gal4-VP16 UAS-luciferase, luminescence, 20 h. Potency, µM (top dose mostly 53.6 µM), inactives show top-dose activity, negative = inhibition, most hits filed as inhibitors. actives 3.5% (n = 310,000). AID 2546;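 also: Gal4-VP16 expression switched on by copper sulfate through the metallothionein promoter; potency is read from the fitted curve at half-maximal effect; nearly all actives have a fitted effect of over 50% in size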
IL1B secr inh: inflammasome signaling inhibition, IL-1 beta readout | THP-1 LPS/ATP IL-1B secretion, AlphaLISA, 16 h; active compounds read low | activity change, % at 57.5 µM | actives 4.7% (n = 360,000); in the data active = activity change below about -50%; inconclusive = mostly about -30% to -49%
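Secreted IL-1B measured by AlphaLISA bead assay after 16 h compound exposure of THP-1 cells; compounds (final up to 57.5 uM) added 1 h before LPS (250 ng/mL) and ATP (1.25 mM) stimulation; lower signal means less secretion.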
LDHA block: inhibitors of human lactate dehydrogenase A; purified LDHA, NADH/diaphorase-resazurin fluorescence; active compounds read low; actives 0.15% (n = 480,000); activity change, % (values are at about 110 or 230 µM); P00338; in the data active = activity change below about -30%; inconclusive = mostly about -25% to -30%;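 also: plate controls were DMSO wells for no effect and wells without enzyme for full effect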
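Human LDH5 (2 nM) was incubated with 0.06 mM NADH and 0.2 mM pyruvate for 5 min at room temperature in Tris pH 7.4. Remaining NADH was coupled through diaphorase/resazurin, and resorufin fluorescence was read at 0 and 20 min.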
TDP1 cell noCPT: qHTS for Inhibitors of human tyrosyl-DNA phosphodiesterase 1 (TDP1): qHTS in cells in absence of CPT. DT40 Tdp1-/- hTDP1 cells, no CPT, ATP luminescence, 48 h. Potency, µM (titrated, usually from 46.2 µM), for inactives: top-dose activity change, negative = growth inhibition, actives largely listed as inhibitors. actives 15% (n = 420,000); also: potency is read from the fitted curve at half-maximal effect; nearly all actives have a fitted effect of over 55% in size
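Luminescent ATP content (CellTiter-Glo) served as the growth readout. Knockout chicken DT40 cells expressing human TDP1 were exposed to compounds without camptothecin for a minimum 48 hr at 37 °C.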
RORgamma inh: blocks mouse ROR gamma transcriptional activity; actives 5.4% (n = 310,000); Potency, µM (doses to about 53.6 µM), for inactives: top-dose activity change, negative = inhibition, hits mostly inhibitors; AID 2551; P51450; Drosophila S2 Gal4-RORgamma UAS-luciferase reporter, 20 h; also: potency is read from the fitted curve at half-maximal effect; nearly all actives have a fitted effect of over 60% in size
Target sequence (P51450 whole entry, looked up, the tested form may be a part): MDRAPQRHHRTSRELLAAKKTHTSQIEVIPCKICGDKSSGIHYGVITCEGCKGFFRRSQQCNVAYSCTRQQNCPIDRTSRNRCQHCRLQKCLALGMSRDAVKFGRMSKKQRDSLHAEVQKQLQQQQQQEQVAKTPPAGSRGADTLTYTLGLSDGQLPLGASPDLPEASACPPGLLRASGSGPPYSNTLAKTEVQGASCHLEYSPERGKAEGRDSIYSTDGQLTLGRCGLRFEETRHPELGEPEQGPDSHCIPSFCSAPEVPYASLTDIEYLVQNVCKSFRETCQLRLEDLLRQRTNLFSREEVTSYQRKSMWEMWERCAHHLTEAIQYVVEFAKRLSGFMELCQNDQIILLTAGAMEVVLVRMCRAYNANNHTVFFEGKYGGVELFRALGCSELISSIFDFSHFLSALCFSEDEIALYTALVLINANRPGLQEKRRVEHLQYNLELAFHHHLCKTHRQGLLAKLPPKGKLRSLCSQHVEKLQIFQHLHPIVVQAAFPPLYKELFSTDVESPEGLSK
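Drosophila S2 cells stably expressing Gal4-DBD/mouse RORγ fusion under metallothionein promoter plus UAS-luciferase; compound 1 h, then 700 uM CuSO4 induction for 20 h at ambient temperature; inhibition read as reduced luminescence.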
* marks the source's active call; other numbers are inactive results; [ ] = remark or other dose. Unless noted, calls follow the shape of the dose curve; as a rule, active = well fitted curve in the direction sought with a large enough effect; inconclusive = small, poorly fitted or top-dose-only effect, or another doubt; inactive = no such curve, though single readings can be large; an effect the other way counts as inactive or inconclusive. Unless noted, % is scaled to controls: 0 for no effect and ±100 for the full control effect.

How did CCOC(=O)C1(C)CCCN(C(=O)c2ccc(-c3ccccc3)cc2)C1 (stereo not given) do in these assays?
TDP1 cell CPT: inconclusive; IL1B secr inh: 5; LDHA block: 4; TDP1 cell noCPT: 16µM*

What do the screens show for `CC(C)CC1CCCCC1OC(=O)C[N+]1(C)CCCCC1` (stereo not given)?
TDP1 cell CPT: inconclusive; Gal4-VP16 FLuc: -7%; IL1B secr inh: -19; LDHA block: -9; TDP1 cell noCPT: 10µM*; RORgamma inh: 21%

Results for COc1ccc(NC(=O)c2cc3ccccc3cc2OC)cc1OC ?
TDP1 cell CPT: inconclusive; Gal4-VP16 FLuc: -1%; IL1B secr inh: -20; LDHA block: -3; TDP1 cell noCPT: 18µM*; RORgamma inh: 2%

How did Cc1ccc(CNC(=O)C2CCCN(S(=O)(=O)c3c(C)n[nH]c3C)C2)cc1 (stereo not given) do in these assays?
TDP1 cell CPT: inconclusive; Gal4-VP16 FLuc: -1%; IL1B secr inh: 0; LDHA block: 4; TDP1 cell noCPT: -21%; RORgamma inh: 6%

How did COc1cccc(NC(=O)c2cc3c(-c4ccc(Cl)cc4)nn(C)c3s2)c1 do in these assays?
TDP1 cell CPT: inconclusive; LDHA block: 0; TDP1 cell noCPT: 15µM*

What do the screens show for `CCN(CC)c1ccc(NC(=O)c2ccc3nc[nH]c3c2)cc1`?
LDHA block: 12

How did Cc1ccc(C)c(NC(=O)CC(C)(C)CC(=O)O)c1 do in these assays?
LDHA block: -3

What do the screens show for `O=C(Nc1ccccc1)c1ccc(Cl)c(S(=O)(=O)Nc2ccccc2)c1`?
TDP1 cell CPT: inconclusive; LDHA block: -1; TDP1 cell noCPT: inconclusive

Results for COc1cc(NC(=O)N2c3ccccc3Sc3ccccc32)c(C(=O)O)cc1OC ?
TDP1 cell CPT: -3%; Gal4-VP16 FLuc: -4%; IL1B secr inh: 3; LDHA block: 1; TDP1 cell noCPT: -6%; RORgamma inh: -11%

What do the screens show for `Cn1cccc1/C=N/N1CCN(Cc2ccc(Cl)cc2)CC1`?
TDP1 cell CPT: 2%; Gal4-VP16 FLuc: -21%; IL1B secr inh: -18; LDHA block: 1; TDP1 cell noCPT: inconclusive; RORgamma inh: inconclusive

How did CC1CCN(C(=O)CSc2nc3ccccc3s2)CC1 do in these assays?
TDP1 cell CPT: 12%; Gal4-VP16 FLuc: 11%; IL1B secr inh: -15; LDHA block: -11; TDP1 cell noCPT: -14%; RORgamma inh: 17%

How did COc1cccc(NC(=O)c2oc3ccccc3c2NC(=O)Cc2cccc(C)c2)c1 do in these assays?
TDP1 cell CPT: 23µM*; LDHA block: 2; TDP1 cell noCPT: 18µM*

How did O=C(Nc1ccc(Nc2ccncc2)cc1)c1ccc([N+](=O)[O-])cc1 do in these assays?
TDP1 cell CPT: 21µM*; Gal4-VP16 FLuc: inconclusive; IL1B secr inh: -98*; LDHA block: -2; TDP1 cell noCPT: 15µM*; RORgamma inh: inconclusive

What do the screens show for `Cn1c(N/N=C/c2c[nH]c3ccccc23)nc2ccccc21`?
TDP1 cell CPT: inconclusive; Gal4-VP16 FLuc: 4µM*; IL1B secr inh: -98*; LDHA block: -2; TDP1 cell noCPT: inconclusive; RORgamma inh: 1µM*

How did Cc1ccc(-c2cn(-c3ccc(Cl)cc3)c(S(=O)(=O)CC(=O)Nc3ccccc3)n2)cc1 do in these assays?
TDP1 cell CPT: 26µM*; LDHA block: 2; TDP1 cell noCPT: inconclusive

How did CC(NC(=O)C(=O)C1C(=O)Nc2ccccc21)C(=O)O (stereo not given) do in these assays?
LDHA block: 1

How did COc1cccc(CN2CCN(Cc3[nH]c4ccccc4c3C)CC2CCO)c1 (stereo not given) do in these assays?
TDP1 cell CPT: inconclusive; Gal4-VP16 FLuc: -9%; IL1B secr inh: -78*; LDHA block: 3; TDP1 cell noCPT: inconclusive; RORgamma inh: 38%

Results for O=C(CN(c1cccc(Br)c1)S(=O)(=O)c1ccccc1)N1CCc2ccccc2C1 ?
TDP1 cell CPT: 15µM*; LDHA block: 1; TDP1 cell noCPT: 15µM*

Results for CCCCC[C@@H]1[C@@H]2C(=C(OCC)C[C@@H]3C(=O)N(c4ccccc4)C(=O)[C@H]23)[C@H](c2ccccc2)N1S(=O)(=O)c1ccc(C)cc1 ?
TDP1 cell CPT: -18%; IL1B secr inh: -8; LDHA block: -10; TDP1 cell noCPT: -29%

Results for CC(C)[C@H](NC(=O)c1ccccc1F)C(=O)OCC(=O)NC(=O)NC1CCCCC1 ?
TDP1 cell CPT: inconclusive; IL1B secr inh: -6; LDHA block: -2; TDP1 cell noCPT: -6%

What do the screens show for `C[C@H]1COc2cc(N3CC[C@H](O)C3)ccc2S(=O)(=O)N1`?
TDP1 cell CPT: 0%; IL1B secr inh: 22; LDHA block: -1; TDP1 cell noCPT: -23%

Results for CCn1c(SCC(=O)NCc2ccco2)nnc1-c1cccs1 ?
TDP1 cell CPT: 1%; Gal4-VP16 FLuc: inconclusive; IL1B secr inh: 19; LDHA block: 4; TDP1 cell noCPT: -5%; RORgamma inh: 11µM*

What do the screens show for `Cc1ccccc1C(=O)NC1(C(F)(F)F)N=C(c2ccccc2)N(Cc2ccco2)C1=O` (stereo not given)?
LDHA block: -23
